Sampled rows, rich in hits. Any-hit rate of the full collection: about 11%.
ALDH1A1 block – blocks purified human ALDH1A1 activity; P00352; Purified ALDH1A1, NADH fluorescence, propionaldehyde substrate; Potency, µM (doses to about 75.3 µM), for the others: top-dose activity, negative = inhibition, most hits filed as inhibitors; 220,000 compounds, 7.3% hits; AID 1030;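 note: potency is the fitted concentration of half-maximal effect; plate controls were no enzyme wells and a reference inhibitor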
Target sequence (P00352 whole entry, looked up): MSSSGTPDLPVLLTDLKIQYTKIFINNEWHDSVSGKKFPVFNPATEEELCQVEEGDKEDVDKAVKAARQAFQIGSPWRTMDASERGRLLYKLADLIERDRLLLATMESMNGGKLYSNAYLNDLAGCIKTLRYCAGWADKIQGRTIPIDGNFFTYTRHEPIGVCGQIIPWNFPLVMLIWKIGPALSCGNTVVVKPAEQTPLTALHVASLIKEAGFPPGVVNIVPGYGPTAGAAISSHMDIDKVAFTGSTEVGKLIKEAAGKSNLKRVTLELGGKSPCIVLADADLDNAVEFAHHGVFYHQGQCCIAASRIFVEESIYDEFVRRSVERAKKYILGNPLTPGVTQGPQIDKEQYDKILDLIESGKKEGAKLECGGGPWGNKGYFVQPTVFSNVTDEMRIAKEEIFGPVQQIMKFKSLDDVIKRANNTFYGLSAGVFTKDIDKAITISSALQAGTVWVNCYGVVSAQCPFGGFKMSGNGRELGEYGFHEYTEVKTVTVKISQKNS
PNC inhibitor – blocks assembly of the perinucleolar compartment | PC3M PTB-GFP, PNC prevalence imaging, 16 h; active compounds read low | activity change (PNC), negative = inhibition, % at 10 µM | 140,000 compounds, 3.1% hits;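 active = readout at or below -70, meaning at least 70% loss of cells showing the perinucleolar compartment, a nuclear body marking cancer cells; inconclusive = readout between -30 and a set limit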;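 note: plate controls were DMSO wells for no effect and camptothecin positive control wells for full effect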
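Read-out is percentage of cells bearing a perinucleolar compartment, from automated 20x imaging of fixed, Hoechst-stained PC3M PTB-GFP cells. Cells were seeded 4 h, then exposed 16 h to compound (23 nl of library stock) in duplicate plates.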
HPGD inh – HPGD (human) dehydrogenase inhibition; Potency, µM, without a hit: top-dose activity change, negative = inhibition, actives largely listed as inhibitors; AID 894; P15428; purified HPGD, NADH fluorescence kinetic, PGE2 substrate; 150,000 compounds, 4.3% hits; note: potency is the fitted concentration of half-maximal effect
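20 nM HPGD preincubated 15 min at room temperature with compound in 50 mM Tris-HCl pH 8, 0.01% Tween 20. Started with 1 mM NAD+ and 30 uM prostaglandin E2; NADH fluorescence (360/450 nm) read 5 times over 30-s intervals, last minus first.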
Numbers without * were called inactive; ? = inconclusive; nt = no result shown; [ ] = remark or other dose. Unless noted, calls come from the whole dose curve; as a rule, active = well fitted inhibition curve with a large enough effect (not every such curve was filed as active); inconclusive = small, poorly fitted or top-dose-only effect, or another doubt; inactive = no such curve, though single readings can be large or run the other way. Unless noted, % is set by controls: 0 for no effect and ±100 for the full control effect.

SMILES	ALDH1A1 block	PNC inhibitor	HPGD inh
COc1ccccc1C(CC(=O)N1CCCC1)c1ccc2c(c1)OCO2 (configuration not stated)	8%	nt	nt
O=C1c2cccnc2C(Nc2ccc(Cl)cc2)N1Cc1cccs1 (configuration not stated)	4.5µM*	nt	nt
O=C(O)CN(c1ccccc1[N+](=O)[O-])S(=O)(=O)c1ccccc1	-4%	nt	nt
Cc1ccc(N2CCN(C(=O)N3CCOCC3)CC2)cc1C	0%	nt	nt
COCC(=O)N1CCC2(CC1)CN(C(c1ccccc1)c1ccccc1)C2	2%	nt	-3%
O=C(CSc1nc2ccccc2s1)N1CCN(C(=O)c2ccco2)CC1	14µM*	-17	-27%
CC(C)NC(=O)COc1ccc(/C=N/NS(=O)(=O)c2ccccc2)cc1	15%	25	nt
CC(C)OC(=O)c1cccnc1N1CCN(c2cccc(Cl)c2)CC1	0%	nt	nt
Cc1ccccc1CS(=O)(=O)c1nnc([C@H](CC(C)C)NC(=O)OC(C)(C)C)o1	0%	44	13µM*
COc1cc(Cl)c(S(=O)(=O)NCc2ccccn2)cc1Cl	-4%	?	-6%
CCC(C)[C@@H](N)C(=O)N/N=C/c1ccc2ncccc2c1 (some centres not stated)	?	4	-11%
O=C(Nc1nc(=S)ss1)c1ccc(Cl)cc1Cl	6.3µM*	21	22µM*
CC1CC(C)CN(CCOc2ccccc2-c2ccccc2)C1 (configuration not stated)	?	?	-8%
CCc1ccc(Nc2cnn(C34CC5CC(CC(CC(=O)O)(C5)C3)C4)c(=O)c2Cl)cc1	-12%	nt	nt
CCN1C(=O)/C(=C/c2cccs2)N(C)C1=S	?	?	-22%
CCOC(=O)c1c(C)nc(C)c(C(=O)OCC)c1-c1ccc(O)c(OC)c1	16µM*	nt	nt
O=[N+]([O-])c1ccc(O)c(/C=N/n2c(CO)nc3ccccc32)c1	3.2µM*	nt	nt
N#Cc1ccc(OCC(=O)OCC(=O)NCCC2=CCCCC2)cc1	-6%	-17	-10%
CCCCN(C)C(=O)c1cn(CC)c2nc(C)ccc2c1=O	5%	-11	-16%
CNC(=O)CSc1nnc(SCCC(=O)O)s1	3%	-1	-13%
Cc1cccc(N(C(=O)c2nsc(Cl)c2Cl)C(C(=O)NC2CCCC2)c2ccc(O)cc2)c1 (configuration not stated)	5%	-10	-4%
Cc1ccc(Nc2c([N+](=O)[O-])c(=O)n(C)c3ccccc23)cc1	-5%	nt	nt
COc1ccc(S(=O)(=O)N(CC(=O)N2CCN(c3ccccc3)CC2)c2ccccc2)cc1	-26%	-112*	-16%
O=C(CSCc1ccc([N+](=O)[O-])cc1)NN=C1CCCCCC1	5µM*	-29	0%
CCO[C@H]1OC(C(=O)NCc2ccccc2)=C[C@@H](c2ccccc2)[C@@H]1CCCO	4%	nt	nt
SMILES	ALDH1A1 block	PNC inhibitor	HPGD inh
CC(c1ccon1)N(C)C(=O)CCc1nnc(C2(c3ccc(Cl)cc3)CCC2)o1 (configuration not stated)	-2%	nt	nt
CCc1c(C)nc(SCC(=O)Nc2ccc(Br)cc2)[nH]c1=O	4%	-4	14µM*
COc1ccc2nc(N3C(=O)/C(=C/c4ccc(Cl)cc4)NC3=S)sc2c1	14%	16	-20%
Cc1ccc(NS(=O)(=O)c2ccc(NC(=O)C3CCCO3)cc2)cc1 (configuration not stated)	22µM*	38	-29%
C=CCNC(=O)c1cc(Cl)cc(Cl)c1	11%	nt	nt
Cc1ccc(OCC(=O)c2cc(C)n(C)c2C)c([N+](=O)[O-])n1	-7%	-121*	-14%
NS(=O)(=O)c1ccc(NC(=S)NCc2ccco2)cc1	6.3µM*	nt	nt
COc1ccccc1C1N(c2cc(Cl)ccc2OC)C(=O)C2CCCN21 (configuration not stated)	20%	-106*	1%
C=CCOC(=O)[C@H](O)[C@@H](O)C(=O)OCC=C	0%	nt	-3%
Cc1onc(-c2ccccc2)c1C(=O)NC(=S)NNC(=O)c1ccncc1	18µM*	-14	-21%
CC(C)(C)NC(=O)CC(c1ccccc1)c1ccccc1O (configuration not stated)	-2%	-15	-23%
COC(=O)C1=CN(c2ccc(OC)cc2)C=C(C(=O)OC)C1c1ccc(C)c([N+](=O)[O-])c1	-2%	14	-2%

Assay outcomes (PubChem BioAssay)
